Bioassay records deposited in PubChem BioAssay by several laboratories.
An excerpt weighted towards active compounds, which were near 1.8% of everything screened.
GRK2 aptamer HTS = blocks RNA aptamer binding to human GRK2; P25098; bead flow cytometry, FAM-aptamer displacement from GRK2; inhibition of aptamer binding, % at 10 µM; 330,000 tested, 0.59% active; AID 488847;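 active = inhibition of aptamer binding above 40%, roughly 3 SD of noise, on plates passing a quality check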;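 also: median bead fluorescence of bound FAM aptamer so fluorescent compounds give negative values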
Pemphigus Ab inh = inhibitors of pemphigus antibody binding to human desmoglein-3; P32926; DSG3-coupled beads, scFv-anti-DSG3-GFP binding, flow cytometry; hits give low values; binding (percent of control), % at 10 µM; 310,000 tested, 0.48% active;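 active = binding more than 3 SD below its plate's average and above zero; inconclusive = below that plate limit but binding exactly zero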;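 also: hits lower antibody fragment binding to DSG3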
VLA-4 inh = inhibition in a human VLA-4 binding assay; P13612; VLA-4 expressing cells, ligand binding flow cytometry; inhibition, % (about 7 µM as worked out from the volumes in the protocol); 330,000 tested, 0.2% active; AID 2557
HDAC3 inhib = inhibitors of human histone deacetylase 3. O15379. recombinant HDAC3, fluorogenic peptide/trypsin coupled, fluorescence. inhibition, % at 8.3 µM. 320,000 tested, 0.15% active. AID 2718; in the data active = inhibition above about 26%, passing the limit was not always enough; inconclusive = no clear call, values can overlap the other calls
LANA-H2B inh = blocks KSHV LANA binding to histone H2A/H2B | cell-free LANA-H2A/H2B peptide, fluorescence polarization | inhibition, % (test concentration not listed) | 320,000 tested, 0.6% active | AID 2629; in the data active = inhibition mostly above about 10%, no sharp cut-off; inactive = mostly below about 6.7%
PKD1 kinase inh = PKD1 (human) kinase inhibition. Q15139. PKD1 kinase fluorescence polarization assay. inhibition, % (test concentration not listed). 200,000 tested, 0.056% active
Target sequence (Q15139 whole entry, looked up): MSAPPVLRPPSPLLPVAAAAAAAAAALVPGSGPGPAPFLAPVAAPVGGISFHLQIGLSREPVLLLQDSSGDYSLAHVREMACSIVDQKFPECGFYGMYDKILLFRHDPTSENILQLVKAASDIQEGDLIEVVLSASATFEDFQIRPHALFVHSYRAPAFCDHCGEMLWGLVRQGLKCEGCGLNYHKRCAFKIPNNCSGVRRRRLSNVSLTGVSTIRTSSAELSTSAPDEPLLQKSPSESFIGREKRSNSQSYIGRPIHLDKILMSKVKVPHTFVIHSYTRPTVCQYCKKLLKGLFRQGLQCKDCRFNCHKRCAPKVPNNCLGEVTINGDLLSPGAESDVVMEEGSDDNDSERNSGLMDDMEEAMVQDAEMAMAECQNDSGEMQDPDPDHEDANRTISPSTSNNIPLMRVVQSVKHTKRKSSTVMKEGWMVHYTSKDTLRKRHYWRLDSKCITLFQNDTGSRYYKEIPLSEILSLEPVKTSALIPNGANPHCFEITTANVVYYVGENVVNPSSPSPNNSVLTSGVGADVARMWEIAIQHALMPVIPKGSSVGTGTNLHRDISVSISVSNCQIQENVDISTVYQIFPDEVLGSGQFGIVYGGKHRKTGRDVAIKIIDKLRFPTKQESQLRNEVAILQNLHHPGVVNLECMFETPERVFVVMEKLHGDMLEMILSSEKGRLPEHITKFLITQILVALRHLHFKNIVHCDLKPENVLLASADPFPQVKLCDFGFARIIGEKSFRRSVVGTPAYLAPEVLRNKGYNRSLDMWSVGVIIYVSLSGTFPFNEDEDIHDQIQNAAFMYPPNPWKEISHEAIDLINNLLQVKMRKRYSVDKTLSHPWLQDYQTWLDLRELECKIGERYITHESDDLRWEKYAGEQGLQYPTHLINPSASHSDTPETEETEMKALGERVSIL
GRK2 inh confirm = human GRK2 inhibition confirmation, cherry pick 1; AID 504451; bead-bound GRK2, FAM-aptamer displacement, flow cytometry; shares compounds with GRK2 aptamer HTS; 2,000 tested, 4% active; aptamer displacement, % at 10 µM;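 active = aptamer displacement above 40%, near three times the noise of non-fluorescent compounds, on plates passing quality checks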;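 also: negative values mostly reflect intrinsic compound fluorescence rather than true enhancement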
Aptamer quench SP = aptamer fluorescence quenching in GRK2 counter-screen. Carboxyfluorescein RNA aptamer on beads, flow cytometry quenching; hits give low values. fluorescence response (% of DMSO), % at 10 µM. AID 504580. shares compounds with GRK2 aptamer HTS. 2,000 tested, under 10 active;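 active = compounds that quench the bead-bound fluorescent RNA probe, cutting fluorescence to under half of the solvent control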;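 also: counterscreen run without GRK2 so only probe quenching by compound is measured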
GRK2 confirm 2 = human GRK2 inhibition confirmation, cherry pick 2; bead-bound GRK2, FAM-aptamer displacement, flow cytometry; inhibition of aptamer binding, % at 10 µM; 360 tested, under 10 active; shares compounds with GRK2 aptamer HTS;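 active = inhibition of aptamer binding above 40%, about triple the noise seen with nonglowing compounds, on plates passing quality control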;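 also: negative values mostly come from compounds that fluoresce themselves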
FAM quench SP = counter-screen for GRK2 binding hits: quenchers of fluorescent RNA aptamer; shares compounds with GRK2 aptamer HTS; carboxyfluorescein RNA aptamer beads, flow cytometry quenching; hits give low values; fluorescence response vs DMSO, % at 10 µM; 360 tested, under 10 active;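 active = response vs DMSO under 50%, meaning signal dropped by over half, treated as fluorescence quencher; inconclusive = no clear call, values can overlap the other calls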;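 also: labelled aptamer on streptavidin beads without GRK2 as a quench counter-screen; 100% = bead fluorescence of DMSO wells and lower means quenching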
Starred values were filed as active, the others as inactive; ? = inconclusive; . = not tested or not shown. Rule as the data show it, unless noted: active = inhibition above about 50%; inactive = the rest.

SMILES	GRK2 aptamer HTS	Pemphigus Ab inh	VLA-4 inh	HDAC3 inhib	LANA-H2B inh	PKD1 kinase inh	GRK2 inh confirm	Aptamer quench SP	others
CCNc1nc(NCC)n2c(SCC(=O)Nc3ccc(F)cc3)nnc2n1	23	99	-5	-3	4	.	.	.
CCOc1ccc(N(CC(=O)NCc2ccccc2OC)S(C)(=O)=O)cc1	53*	.	-12	1	-1	-2	0	98
NC(=O)c1ccccc1NC(=O)Nc1cccc(Cl)c1	0	104	-4	4	-2	-5	.	.
CCOc1c(C)cnc2c1c(=O)n(Cc1c(F)cccc1Cl)c(=O)n2C	0	99	8	-7	0	.	.	.
COc1ccccc1CNC(=O)COC(=O)c1ccc(S(=O)(=O)N2CCCC2)cc1	0	78	-3	-1	0	0	.	.
O=C(c1ccc(F)c(F)c1)N1CCCc2ccccc21	0	99	-9	6	1	.	.	.
COC(=O)[C@@]1(Cc2ccccc2)[C@H]2C(=O)N(Cc3ccccc3)C(=O)[C@H]2[C@H]2CN=C(SCC3CC3)N21	1	102	.	.	.	.	.	.
NC(=O)c1ccc(NS(=O)(=O)c2ccc(S(=O)(=O)N3CCCC3)cc2)cc1	.	104	.	.	.	.	.	.
CCOC(=O)N1CCN(C(=O)COC(=O)c2ccc(S(=O)(=O)N(CC)CC)cc2)CC1	1	90	6	4	2	.	.	.
COc1ccccc1Oc1cc(-n2nc(C)cc2C)ncn1	82*	118	-11	0	0	1	.	.	GRK2 confirm 2=8;FAM quench SP=100
CC(C)C(=O)Nc1ccc2c(c1)nc(CCN1CCCCC1)n2C	0	102	9	-2	4	.	.	.
Cc1ccc(C(=O)CC(C(=O)O)P(=O)(c2ccccc2)c2ccccc2)cc1 (stereo unspecified)	0	105	5	-1	2	-2	.	.
O=C(COc1ccccc1)Nc1cccc(-c2ccc(N3CCOCC3)nn2)c1	0	103	2	-2	-2	.	1	94
O=C(O)C1CC(c2ccccc2)=NO1 (stereo unspecified)	17	121	17	-1	0	-6	.	.	GRK2 confirm 2=-33;FAM quench SP=102
Cc1cc(NC(=O)CSc2nc3c(C)cccc3cc2C)no1	0	.	-1	2	-2	.	.	.
CCCCCCNc1nc(Cl)nc(NC(C)(C)CO)n1	1	110	1	3	5	.	.	.
COC(=O)c1ccc(S(=O)(=O)NCc2ccc(S(N)(=O)=O)cc2)o1	0	105	3	10	1	.	.	.
COc1ccc(O)c(C(=O)c2cnn(C(=O)c3cc(C)oc3C)c2)c1	4	124	10	-1	-6	-7	.	.
CSc1ccc(CN2CCN(S(=O)(=O)Cc3ccccc3)CC2)cc1	55*	116	-14	-1	4	.	.	.	GRK2 confirm 2=-29;FAM quench SP=103
CCOC(=O)c1ccc(NC(=O)CC2S/C(=N/N=C3/NC(=O)CS3)NC2=O)cc1 (stereo unspecified)	6	94	-2	4	3	-11	.	.
CCOc1ccc2nc(NC(=O)CCn3cccc3)sc2c1	34	99	15	0	0	-8	3	98
CCC(CC)=NNc1ccc([N+](=O)[O-])cc1[N+](=O)[O-]	61*	91	4	-5	0	3	2	94
O=C1C2CCCN2C(=S)N1c1cc(Cl)ccc1Cl (stereo unspecified)	.	108	.	.	.	.	.	.
Cc1cc(=O)oc2cc(OC(C)C(=O)NCC3CCC(C(=O)O)CC3)ccc12 (stereo unspecified)	1	97	15	-4	-1	.	.	.
O=C(COc1cccc(F)c1)NNC(=O)Cc1ccc(S(=O)(=O)N2CCOCC2)s1	46*	103	-15	14	5	.	0	95
SMILES	GRK2 aptamer HTS	Pemphigus Ab inh	VLA-4 inh	HDAC3 inhib	LANA-H2B inh	PKD1 kinase inh	GRK2 inh confirm	Aptamer quench SP	others
Cc1ccc(OCCCC(=O)N(C)CC(=O)Nc2ccccc2Cl)cc1	1	99	17	5	-2	.	.	.
COc1cccc(NC(=O)Nc2cccc(C)n2)c1	58*	116	-3	-5	1	.	-1	93
COc1ccc(-c2csc(NC(C)c3nc4cc(Cl)c(Cl)cc4n3CCOCCO)n2)cc1 (stereo unspecified)	0	104	-4	5	-1	.	.	.
COc1cc2c(cc1OC)C(c1cccc(Br)c1)CC(=O)N2 (stereo unspecified)	2	116	4	14	3	.	.	.
Cc1ccc(CNC(=O)COC(=O)Cc2ccc(-c3ccccc3)cc2)cc1	0	93	-3	9	-3	-9	-3	99
CC(C)Cc1nc2oc3c(=O)[nH]cnc3c2c2c1CCC2	93*	72	3	-1	0	-4	1	100
Cc1ccc(NC(=O)CC2S/C(=N/N=C3/NC(=O)CS3)NC2=O)cc1 (stereo unspecified)	91*	108	8	-12	2	-2	3	99
CC12CCC(C(=O)n3c1nc1ccccc13)C2(C)C (stereo unspecified)	36	101	17	-2	-1	4	0	91
CCOC(=O)C1(CCCc2ccccc2)CCN(CCCn2cccn2)CC1	93*	86	3	1	-2	-2	-3	106
Cc1ccccc1NC(=O)Nc1ccccn1	0	93	30	2	1	.	.	.
COc1cccc(C(=O)OCC(=O)c2c[nH]c3ccccc23)c1OC	43*	.	-11	6	-4	.	-7	122
Cc1ccc(C(=O)Nn2cnnc2)cc1[N+](=O)[O-]	47*	103	15	-1	2	-2	0	101
CCN(CC)S(=O)(=O)c1ccc(N2CCOCC2)c(NC(=O)CC23CC4CC(CC(Br)(C4)C2)C3)c1	100*	104	-36	3	-8	-15	.	.	GRK2 confirm 2=0;FAM quench SP=96
COC(=O)[C@H](Cc1ccccc1)NC(=O)C1(OC(C)=O)CC(OC(C)=O)C(OC(C)=O)C(OC(C)=O)C1 (stereo partly specified)	63*	90	33	1	-2	.	5	94
O=C(c1ccc([N+](=O)[O-])cc1)N1CCN(c2ncc(Br)cn2)CC1	0	101	38	-2	-1	.	.	.
COc1ccccc1NC(=O)N1CCC(c2nc3cc(C)c(C)cc3[nH]2)CC1	25	110	0	-2	4	-5	0	97
CCC(=O)c1c[nH]c(C(=O)N2CCN(c3ccccc3)CC2)c1	0	100	12	0	-6	-3	.	.
Cc1nc2c(sc(=S)n2Cc2ccco2)c(=O)n1CC(=O)Nc1ccccc1Cl	84*	106	-4	-3	-5	.	-4	118
